Assay [1] has as its target Eukaryotic translation initiation factor 3 subunit B (UniProt P55884). Briefly: cross-linking mass spectrometry.
Another assay concerns the target Histone H2A type 2-B (UniProt Q8IUE6). The assay is described as follows: cross-linking mass spectrometry.
Assay [2] has as its target Large ribosomal subunit protein eL6 (UniProt Q02878). The assay is described as follows: cross-linking mass spectrometry.
Assay [3] deals with Large ribosomal subunit protein eL8 (UniProt P62424). Briefly: cross-linking mass spectrometry.
For the next assay, the target named is Nucleolar protein 16 (UniProt Q9Y3C1). The assay is described as follows: cross-linking mass spectrometry.
Assay [4] addresses Large ribosomal subunit protein uL13 (UniProt P40429). Briefly: cross-linking mass spectrometry.
The target of assay [5] is Large ribosomal subunit protein eL31 (UniProt P62899). The assay is described as follows: cross-link between two proteins; cross-linking mass spectrometry.
Assay [6] deals with Large ribosomal subunit protein uL15 (UniProt P46776). Briefly: cross-linking mass spectrometry.
Assay [7] deals with Large ribosomal subunit protein eL20 (UniProt Q02543). The assay is described as follows: cross-link between two proteins; cross-linking mass spectrometry.
For assay [8], the target named is Small ribosomal subunit protein uS4 (UniProt P46781). Briefly: cross-linking mass spectrometry.
For assay [9], the target named is Small ribosomal subunit protein uS9 (UniProt P62249). Briefly: cross-linking mass spectrometry.
Assay [10] addresses Large ribosomal subunit protein eL19 (UniProt P84098). Briefly: cross-link between two proteins; cross-linking mass spectrometry.
The target in assay [11] is Large ribosomal subunit protein eL36 (UniProt Q9Y3U8). Described as above.
Assay [12] has as its target Large ribosomal subunit protein eL43 (UniProt P61513). The assay is described as above.
For assay [13], the target named is Small ribosomal subunit protein eS24 (UniProt P62847). The description is as above.
Assay [14] deals with Small ribosomal subunit protein uS5 (UniProt P15880). Described as above.
Assay [15] concerns the target Small ribosomal subunit protein uS8 (UniProt P62244). The description is as above.

Consider “Small ribosomal subunit protein uS4, P46781”, for which, in assay [1], the “listed as a hit” value was “yes”.
In the case of Histone H3.1, P68431, in the assay with Histone H2A type 2-B, the “listed as a hit” value is recorded as “yes”.
Turning to “Large ribosomal subunit protein uL30, P18124”, the “listed as a hit” value in [2] was “yes”.
Take “Large ribosomal subunit protein eL13, P26373”: the “listed as a hit” value (in [3]; in the assay with Nucleolar protein 16) was “yes” throughout.
Consider “Large ribosomal subunit protein uL3, P39023”, for which the “listed as a hit” value in assay [4] and in assay [5] was “yes” throughout.
As to “Large ribosomal subunit protein uL16, P27635”, the “listed as a hit” value in assay [4] and in assay [6] was “yes” throughout.
As to “Large ribosomal subunit protein uL13, P40429”, the “listed as a hit” value in assay [6] and in [7] was “yes” throughout.
Take “Small ribosomal subunit protein uS3, P23396”: the “listed as a hit” value in assay [8] and in [9] was “yes” throughout.
In the case of “Large ribosomal subunit protein eL43, P61513”, the “listed as a hit” value in assay [10] is on record as “yes”.
Turning to “Large ribosomal subunit protein eL30, P62888”, the “listed as a hit” value in [10] is listed as “yes”.
For the substance “Large ribosomal subunit protein uL1, P62906”, the “listed as a hit” value in [11] is on record as “yes”.
For “Large ribosomal subunit protein eL34, P49207”, the “listed as a hit” value in assay [12] is reported as “yes”.
“Small ribosomal subunit protein uS17, P62280”: in assay [13], the “listed as a hit” value is “yes”.
In the case of “Small ribosomal subunit protein uS2, P08865”, the “listed as a hit” value in [14] is “yes”.
For the substance “Small ribosomal subunit protein uS5, P15880”, the “listed as a hit” value in assay [15] is listed as “yes”.
